Potency data for 97 molecules are collected here from PubChem BioAssay AID686971 (National Center for Advancing Translational Sciences (NCATS), 2013).

Hit rate of the full screen: of about 360,000 compounds, about 7,500 (2.1%) were called active. Where a call stands in place of a potency, no number is given. Not shown: some 8% with an inconclusive outcome. Calls come from the whole dose curve; as a rule, active = well fitted cell-killing curve with a large enough effect; inconclusive = small, poorly fitted or top-dose-only effect, or effect the other way, or another doubt; inactive = no such curve, though single readings can be large or run the other way. The full list was thinned out, with actives kept by preference.
Potency is the fitted concentration of half-maximal effect.

The experiment can be described thus: qHTS for induction of synthetic lethality in tumor cells producing 2HG: qHTS for the HT-1080-IDH1KD cell line. The note with it: HT-1080 IDH1 knockdown viability, ATP luminescence, 48 h; series mostly up to 46.1 µM. The procedure, abridged: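 Luminescent ATP read-out (CellTiter-Glo, 10 min at room temperature) after 48 h compound exposure at 37 °C gave viability of IDH1-knockdown HT-1080 cells. Activity was normalised to DMSO and cell-free wells, then fitted as concentration-response curves.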
For the molecule `Cc1cccc(NC(=O)COC(=O)c2ccccc2OCc2cccc(Br)c2)c1`, the Potency entry is “inactive”.

`Cc1ccc(-c2nc3ccc(Br)cn3c2Cc2ccccc2C(F)(F)F)cc1`: the Potency entry is “inactive”.

As for `N#CCSc1ccccc1NC(=O)CN1C(=O)NC(CCc2ccccc2)C1=O` (configuration not stated), the Potency entry was “inactive”.

For the molecule `Cc1ccc(C=O)c([B-](F)(F)F)c1`, the Potency result is “inactive”.

With `CC(C)Cc1ccc(-c2cc3nc(NCc4cccc(Cl)c4)ccn3n2)cc1`, the Potency is 20.6 µM (active).

Take `CC1(C(=O)NS(=O)(=O)c2cccc(F)c2)CCN1C(=O)Cc1cc(F)ccc1F` (configuration not stated): the Potency result was “inactive”.

As to `CCc1ccccc1NC(=O)CN1CCN(C(=O)c2cc(C3CC3)nn2-c2ccccc2)CC1`, the Potency entry is “inactive”.

As for `Cn1cc([N+](=O)[O-])c(C(=O)Nc2ccc3c(c2)OCCO3)n1`, the Potency was 11.2 µM (active).

In the case of `C=CCn1c(CC(=O)Nc2cccc(OC)c2)nnc1SCC(=O)NC1CCCCC1`, the Potency result was “inactive”.

As to `Cc1ccc(S(=O)(=O)N(C)C2(C)CCS(=O)(=O)C2)cc1` (configuration not stated), the Potency entry is “inactive”.

In the case of `CC1(C)CN(CCc2ccccc2)C(=O)[C@H]1CC(=O)Nc1ccc(Br)cc1`, the Potency result was “inactive”.

With `Cc1ccc(Oc2cnn(-c3ccccc3)c(=O)c2Br)cc1`, the Potency entry is “inactive”.

With `CCCCN(C=O)c1c(CC)nc2c(OCc3ccccc3C(=O)OC)cccn12`, the Potency entry is “inactive”.

`CO[C@@H]1CN(C)C(=O)c2cc(NC(=O)Nc3cc(F)ccc3F)ccc2OC[C@H](C)N(C(=O)c2ccccn2)C[C@@H]1C`: the Potency entry was “inactive”.

Consider `C[C@@H]1CN([C@@H](C)CO)C(=O)CCCn2nncc2CO[C@H]1CN(C)Cc1ccc(C(F)(F)F)cc1`, for which the Potency entry is “inactive”.

On to `O=c1[nH]c2cccnc2n(CCNc2ncc(C(F)(F)F)cc2Cl)c1=O`, for which the Potency entry was “inactive”.

`O=C(CN1CCCCCC1)N1c2ccccc2Sc2ccc(C(F)(F)F)cc21`: the Potency was 11.2 µM (active).

For `CCc1nc2ccc(C(=O)NCCNC(C)=O)cn2c1N(CC)Cc1cccc(Br)c1`, the Potency result is “inactive”.

`COC(=O)c1ccc(C2CC(=O)Nc3cc(OC)c(OC)cc32)cc1` (configuration not stated): the Potency entry is “inactive”.

Take `CC/C(=N\NC(=S)NC(C)C)c1ccc(OC(F)F)cc1`: the Potency entry was “inactive”.

As for `O=S1(=O)CC(N2CCN(c3ccccn3)CC2)CN1Cc1ccc(F)cc1` (configuration not stated), the Potency entry is “inactive”.

On to `O=C(COC(=O)CCc1c[nH]c(=O)[nH]1)Nc1ccccc1Cl`, for which the Potency result is “inactive”.

Consider `COc1cc(C(O)c2nc(-c3cccc(C(=O)O)c3)cs2)ccc1F` (configuration not stated), for which the Potency entry was “inactive”.

Consider `CNc1cncc(-c2cccc(C(=O)N3CCOCC3)c2)n1`, for which the Potency entry is “inactive”.

As for `COc1ccc(CC(N)c2csc(NC(=O)Nc3ccc(C(C)C)cc3)n2)cc1` (configuration not stated), the Potency is 14.6 µM (active).

As for `COc1ccc(-c2cc3c(c4c2ccn4C)C2CCC3C2)cn1` (configuration not stated), the Potency result was “inactive”.

Turning to `Cn1cc(CN2CCC(C(O)CCc3ccccc3)CC2)c(-c2ccccc2F)n1` (configuration not stated), the Potency entry was “inactive”.

As to `NC(=O)N1CCCC1C(=O)Nc1ccc(Cl)c(Cl)c1` (configuration not stated), the Potency result was “inactive”.

As to `COc1cccc(OC)c1C(=O)N1CCN(Cc2ccccc2F)CC1`, the Potency entry is “inactive”.

Turning to `CCn1c(C(O)c2cc(OC)ccc2OC)nc2ccccc21` (configuration not stated), the Potency entry was “inactive”.

Regarding `CC1(C(=O)Nc2cccc3c2CCCC3)CCN1C(=O)C1(c2ccccc2)CC1` (configuration not stated), the Potency result was “inactive”.

`COCCNC(=O)c1cc2c(Br)ccc(Br)c2nc1N`: the Potency entry was “inactive”.

With `COc1ccc2sc(-c3ccc(N(C)C)cc3)c(-c3ccc4cc[nH]c4c3)c2c1`, the Potency entry is “inactive”.

With `Oc1ccc(N2CCN(C(=S)NCc3ccccc3)CC2)cc1`, the Potency was 16.4 µM (active).

On to `C#CCNC(=O)C[C@@H]1C[C@@]2(C(=O)OCC)CCCC=C2N(Cc2ccco2)C1=O`, for which the Potency result was “inactive”.

Consider `O=C(Cc1ccccc1)NCc1ccc(F)cc1`, for which the Potency entry is “inactive”.

Turning to `CCc1cccc(CC)c1N1C(=O)CC(Sc2ccccc2N)C1=O` (configuration not stated), the Potency result was “inactive”.

In the case of `C#Cc1cc(N2CCN(C(=O)c3ccoc3)CC2)n2nc(-c3cccc(Cl)c3)cc2n1`, the Potency is 9.2 µM (active).

On to `COCC(C)NC(=O)COc1nncc2ccccc12` (configuration not stated), for which the Potency entry is “inactive”.

`CCCCCn1nnnc1-c1nc2cc3ccccc3cc2[nH]c1=O`: the Potency is 7.31 µM (active).

Turning to `CC(C)c1cc(C(=O)NC2CCCCCC2)c2ccccc2n1`, the Potency entry was “inactive”.

Take `Cc1ccccc1S(=O)(=O)NC(=O)C1(C)CCN1C(=O)C1(c2ccccc2)CCCC1` (configuration not stated): the Potency result was “inactive”.

As to `CC(C)CN1CCC1(C)C(=O)Nc1ccc(OC(F)F)cc1` (configuration not stated), the Potency entry was “inactive”.

Take `Cc1cccc(S(=O)(=O)N(C)C[C@H]2OCc3cnnn3CCCC(=O)N([C@@H](C)CO)C[C@H]2C)c1`: the Potency result is “inactive”.

On to `CC1(C)CC(=O)C=C(c2ccccc2CO)C1=O`, for which the Potency result was “inactive”.

In the case of `Cc1nnnn1/C(=C\c1ccccc1)C(=O)OCC(=O)N1CC2(C)CC1CC(C)(C)C2` (configuration not stated), the Potency is 14.6 µM (active).

Regarding `Cc1nccn1-c1ccc(NC(=O)[C@H]2O[C@@H](n3cnc4c(N)ncnc43)[C@H](O)[C@@H]2O)cc1`, the Potency result was “inactive”.

Turning to `COc1ccc(N2c3ccccc3CN(Cc3ccccc3)[C@@H](C)[C@H]2Cc2ccc(-c3ccccc3)cc2)cc1`, the Potency entry is “inactive”.

For the molecule `Cc1cc(Br)cn2c(Cc3ccsc3)c(-c3ccc(C#N)cc3)nc12`, the Potency entry is “inactive”.

Consider `C=C1C=C(C)n2ncc(C(=O)Nc3ccccc3O)c2N1`, for which the Potency entry was “inactive”.

Regarding `Cc1ccc(S(=O)(=O)NC2CCCCCC2)cc1`, the Potency entry was “inactive”.

On to `O=[N+]([O-])/C=C/c1ccc2c(ccn2Cc2ccccc2)c1`, for which the Potency was 16.4 µM (active).

With `CC(=O)Nc1ccc(S(=O)(=O)N(C)c2nc3ccccc3nc2Cl)cc1`, the Potency result is “inactive”.

As to `Cc1cccc(C(=O)Nc2ccc(C(=O)N/N=C/c3cccc(C)n3)cc2)c1`, the Potency result is “inactive”.

`Cc1ccc(C)c(CN2CCC(CNC(=O)Nc3ccc(C)c(F)c3)CC2)c1`: the Potency result is “inactive”.

As for `CCOc1ccc(C(C)C)cc1S(=O)(=O)n1nc(C)cc1C`, the Potency result was “inactive”.

On to `COc1ccccc1CNC(=O)c1cc(=O)c2ccccc2o1`, for which the Potency result was “inactive”.

Consider `COc1ccc(C(=O)NCC2CCCO2)cc1S(=O)(=O)NCc1ccc(Cl)cc1` (configuration not stated), for which the Potency entry is “inactive”.

For `C[C@@H]1CN([C@H](C)CO)C(=O)c2cc(-c3ccc(F)cc3)cnc2O[C@H]1CN(C)C(=O)c1ccc(F)cc1`, the Potency result was “inactive”.

Consider `CC(Oc1ccc(Br)cc1)C(=O)NC1CCCCCC1` (configuration not stated), for which the Potency entry was “inactive”.

As for `CCCCCc1c(-c2ccc(OC)c(OC)c2)ncn1CCc1ccccc1OC`, the Potency was 10.3 µM (active).

For the molecule `COc1cccc(CNc2nc(NCc3cccs3)nc3ccsc23)c1`, the Potency is 23.1 µM (active).

`O=[N+]([O-])c1ccc(C=Nc2ccc(Cl)cc2Cl)s1`: the Potency is 11.2 µM (active).

Regarding `Cc1ccc(OCC(=O)NCCCNC(=O)c2cccnc2)cc1C`, the Potency was 18.4 µM (active).

In the case of `O=C(COc1ccc(Br)cc1F)NC1CCN(Cc2ccccc2)CC1`, the Potency result was “inactive”.

With `O=C(NC1CCCC1)C1c2ccccc2OCC(=O)N1CC(F)(F)F` (configuration not stated), the Potency result is “inactive”.

`O=C(Nc1ccccc1)c1ccccc1Br`: the Potency entry was “inactive”.

For `COc1cc(/C=N/NC(=O)c2ccoc2C)ccc1OCCN1CCCCC1`, the Potency entry is “inactive”.

For the molecule `COc1ccc(NC(=O)C(Br)C(C)C)cc1` (configuration not stated), the Potency result is “inactive”.

On to `C[C@@H]1CC2=C(C(=O)OC(C)(C)O2)[C@@H](C2CC2)O1`, for which the Potency entry is “inactive”.

For the molecule `C=CCSc1nc2c(c(=O)[nH]c(=O)n2C)n1Cc1ccccc1`, the Potency result is “inactive”.

`CCOC(=O)[C@]12CCC=C1N(Cc1ccccc1)C(=O)[C@H](CC(=O)N1CCCC1)C2`: the Potency entry is “inactive”.

As to `Cc1ccccc1OS(=O)(=O)c1cccc([N+](=O)[O-])c1`, the Potency result is “inactive”.

As for `COc1ccc(C(O)c2nc(-c3ccc(OC)nc3)cs2)cc1` (configuration not stated), the Potency entry was “inactive”.

Turning to `CCOC(=O)[C@]12CCCC=C1N(CCC1=CCCCC1)C(=O)[C@H](CC(=O)N1CCN(C(=O)c3ccco3)CC1)C2`, the Potency entry was “inactive”.

`CC(C)(C)CC(C)(C)NCC(O)COCCOc1ccc(Br)cc1` (configuration not stated): the Potency was 20.6 µM (active).

Regarding `Cn1c(=O)c([N+](=O)[O-])c(Oc2ccccc2)c2ccccc21`, the Potency was 23.1 µM (active).

As for `CCOc1ncccc1C(=O)Nc1ccc2c(c1)OCCO2`, the Potency entry was “inactive”.

For the molecule `COC(=O)[C@H](CCSC)NC(=O)Nc1ccc(OC)cc1`, the Potency entry is “inactive”.

Regarding `COc1ccc2c(c1)CCCO[C@]21O[C@H](CCO)C[C@H](O)[C@H]1O`, the Potency result was “inactive”.

Consider `O=C(N/N=C/c1cccc(O)c1)c1cc2c(ccc3ccccc32)o1`, for which the Potency entry was “inactive”.

As for `COc1ccc(Nc2ccc3ccccc3c2)cc1`, the Potency entry is “inactive”.

For `COc1cccc(/C=C/c2ccc3ccccc3n2)c1OC(C)=O`, the Potency was 11.6 µM (active).

With `Cc1ccc(S(=O)(=O)N[C@H](CO)C(C)C)cc1`, the Potency result was “inactive”.

Consider `CSCCC(C(=O)NC(C)(C)C)n1c(-c2ccccc2)nc2ccccc21` (configuration not stated), for which the Potency entry is “inactive”.

Take `CCCCN1C[C@H](c2ccc(Br)cc2)[C@@H](CC(=O)Nc2ccc(Br)cc2)C1=O`: the Potency result was “inactive”.

As to `CC[C@]1(O)CC2CN(CCc3c([nH]c4ccccc34)[C@@](C(=O)OC)(c3cc4c(cc3OC)N(C=O)[C@H]3[C@@](O)(C(=O)OC)[C@H](OC(C)=O)[C@]5(CC)C=CCN6CC[C@]43[C@@H]65)C2)C1` (some centres not stated), the Potency was 0.184 µM (active).

`Cc1ccc(S(=O)(=O)N2CC[C@H]3[C@@H](C2)C(=O)C[C@@H](c2ccccc2)N3S(=O)(=O)c2ccc(C)cc2)cc1`: the Potency entry is “inactive”.

Consider `O=C(NCCC1CCCCN1S(=O)(=O)c1cccs1)C(=O)Nc1ccc(F)cc1F` (configuration not stated), for which the Potency is 14.6 µM (active).

As for `COc1ccc(NC(=O)CSc2nnnn2-c2cccc(OC)c2)cc1`, the Potency entry was “inactive”.

With `CSc1ncccc1C(=O)NCC(c1ccco1)N1CCCCC1` (configuration not stated), the Potency result is “inactive”.

Regarding `CC[C@]1(O)C[C@@H]2CN(CCc3c([nH]c4ccccc34)[C@@](C(=O)OC)(c3cc4c(cc3OC)N(C)[C@H]3[C@@](O)(C(=O)OC)[C@H](OC(C)=O)[C@]5(CC)C=CCN6CC[C@]43[C@@H]65)C2)C1`, the Potency is 0.0366 µM (active).

As for `O=C(c1snnc1-c1ccccc1)N1CCOCC1`, the Potency entry is “inactive”.

Turning to `Nc1ccccc1-c1nc2ccncc2[nH]1`, the Potency result was “inactive”.

`CC(=O)NC1=NN(C(C)=O)C(C)(CCS(=O)(=O)c2ccc(Cl)c(Cl)c2)S1` (configuration not stated): the Potency entry is “inactive”.

With `CCC(C(=O)OCC(=O)Nc1c(Cl)cc(Cl)cc1Cl)c1ccccc1` (configuration not stated), the Potency entry is “inactive”.

`COc1ccc(C(N)c2csc(NC(=O)Nc3cccc(C(F)(F)F)c3)n2)cc1` (configuration not stated): the Potency was 18.4 µM (active).
